From PMC6212790, “How bacterial xenogeneic silencer rok distinguishes foreign from self DNA in its resident genome” come the findings set out here.

The full ranking holds about 33,000 sequences; the median of “e-score” is about -0.037, and the highest 2% start at about 0.34. Shown is part of a subset that was picked to be rich in the highest values.

The target of the test is T1, GST-Rok (full length) (Bacillus subtilis subsp. subtilis str. …, UniProt O34857 1-191).
T1 sequence: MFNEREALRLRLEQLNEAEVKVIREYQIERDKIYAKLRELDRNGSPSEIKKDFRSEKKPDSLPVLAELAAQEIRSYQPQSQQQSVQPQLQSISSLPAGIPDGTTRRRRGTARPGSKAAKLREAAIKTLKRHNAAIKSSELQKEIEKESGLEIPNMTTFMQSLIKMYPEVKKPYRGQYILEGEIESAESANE
Description: protein binding microarray; Rok is a gene silencer of Bacillus subtilis; high values mean tight binding. The settings on record: protein: recombinant; tags: GST (pTH5325, pDEST15-Magic modified); dsDNA, one strand shown. A digest of the protocol:
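Each has a 25-mer constant primer and a 35-mer variable part from a de Bruijn sequence of order 10, covering every non-palindromic 8-mer at least 32 times (palindromic 16). Preference for each 8-mer is given as a rank-based, unitless enrichment score (E-score). Its range runs from 0.5 (most favored) to −0.5 (most disfavored).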
As to ACATATGT, the binding signal worked out at 0.401 E-score. As for AGCACATG, the binding signal was -0.117 E-score.

Regarding CATGCTGA, the binding signal worked out at -0.132 E-score. Next, CCACTGTC: -0.188 E-score.

Turning to GTACCATA, the binding signal amounted to 0.339 E-score. Turning to AATTTACC, the binding signal worked out at 0.296 E-score.

ATCTATAG: the binding signal is 0.313 E-score. Next, CATATAAG: 0.119 E-score; CTTAGCAC: -0.0712 E-score; AGTATTAA: 0.29 E-score. Next, CTGGTATA: 0.303 E-score; ACCTTACT: 0.101 E-score.

On to GTACTATA, for which the binding signal came out at 0.444 E-score.

Take ATATAATG: the binding signal came to 0.303 E-score. Turning to AATGTATC, the binding signal was found to be 0.224 E-score. For AAGTAACA the value was 0.207 E-score; for AGCTGAAG, 0.0654 E-score; for GACTACCA, 0.095 E-score. Next, CTGATAAG: 0.0753 E-score.

For GCATGGAA, the binding signal was -0.193 E-score. Next, ATAGGTCA: 0.156 E-score; AAGGTAGC: 0.133 E-score; AGACGCAA: -0.089 E-score. Take AAAGGTTG: the binding signal came to -0.0391 E-score. In the case of ATGTTATA, the binding signal came to 0.35 E-score. For AATACCTA the value was 0.267 E-score. For AAAGCCTG the value was -0.18 E-score; for AACCTAAA, 0.102 E-score. Next, CATTATAG: 0.255 E-score. Regarding AAGCCTCT, the binding signal turned out to be -0.124 E-score. Next, CTTACCAC: 0.00163 E-score; AAATTCGT: 0.226 E-score; CAGTTGAG: -0.000936 E-score. Take CATACATG: the binding signal worked out at 0.143 E-score. As for AATTCAGA, the binding signal amounted to 0.0748 E-score. For CCGGTAGA the value was 0.229 E-score; for ATAATATG, 0.232 E-score; for AATAGGAG, 0.0707 E-score. For AATTTTAC the value was 0.355 E-score. Next, GTATTGTA: 0.238 E-score; CATGGTAC: 0.13 E-score. For the sequence CCAGTTTC, the binding signal is -0.0817 E-score.

In the case of ATGTACCC, the binding signal was 0.0665 E-score. Turning to CAGCGTGA, the binding signal was -0.12 E-score. For CAATTATA, the binding signal stood at 0.363 E-score.

Regarding CACATGTA, the binding signal was found to be 0.284 E-score. In the case of ATCTAATG, the binding signal is 0.241 E-score. For TATAAATA the value was 0.397 E-score. Consider ATGGCTTG, for which the binding signal stood at -0.172 E-score. For GAGCTAAC the value was 0.0297 E-score; for ATTGTTTC, 0.228 E-score.

On to CTAGTTAA, for which the binding signal is 0.349 E-score.

CTATCTAC: the binding signal amounted to 0.433 E-score. For CTTCCTTA the value was -0.172 E-score. Next, AATTGTGT: 0.149 E-score. Consider AAACTCCA, for which the binding signal amounted to -0.0432 E-score. In the case of ACTAACTG, the binding signal was 0.163 E-score.

Take CGTATTTA: the binding signal is 0.261 E-score. For GAGTGAAA, the binding signal was found to be -0.103 E-score. Next, AACTAGGC: 0.118 E-score; AGGATGAT: -0.0933 E-score. Next, ATAATGTA: 0.4 E-score; AATAGTAG: 0.469 E-score; GAGTACTA: 0.13 E-score. Next, CAATTATC: 0.2 E-score. On to CATATGCA, for which the binding signal worked out at 0.117 E-score. For CCTAGAAA the value was 0.0461 E-score; for CCGGTCAC, -0.153 E-score; for AATACTCA, 0.174 E-score. Next, ATCTACAA: 0.276 E-score; CACTTTTC: 0.0315 E-score; AAAAGCGC: -0.0281 E-score.

Turning to AAAATTTA, the binding signal is 0.293 E-score. Turning to ATACTACC, the binding signal was determined as 0.36 E-score.

Turning to CCATCTAG, the binding signal is -0.0113 E-score.

As for AATAGAAT, the binding signal is 0.329 E-score. For the sequence GAATATTC, the binding signal amounted to 0.417 E-score. Next, CACAGTAG: 0.0684 E-score; ATAGTCTC: 0.0365 E-score; AGCATGTC: 0.0983 E-score. Consider CGTTCCAC, for which the binding signal turned out to be -0.021 E-score. Next, ATACATAG: 0.391 E-score; CGGTAGTC: 0.173 E-score. Next, ACAAACTA: 0.383 E-score.

For ACATATAC, the binding signal came out at 0.289 E-score.

Regarding TAACTATA, the binding signal was determined as 0.341 E-score.

ATATCCGG: the binding signal was 0.237 E-score. For ATACCTAC the value was 0.351 E-score; for TAGTTATA, 0.382 E-score. As for GAAGAGTA, the binding signal was 0.266 E-score. For AGACTGAA the value was 0.0238 E-score.

As for CATCGTTC, the binding signal is -0.0505 E-score.

Consider CACGTCAA, for which the binding signal came out at 0.00857 E-score. Turning to AACTAAAC, the binding signal is 0.138 E-score. For GATGGGAA the value was -0.056 E-score; for AGTACTCA, 0.0122 E-score. For AGATATTA the value was 0.404 E-score; for TTATGCAA, 0.154 E-score. Next, GGGTAGCA: -0.00107 E-score; ATGCTATA: 0.339 E-score; CTATTCTA: 0.128 E-score.

For the sequence CTATACCA, the binding signal worked out at 0.258 E-score. Take AGCCTTAG: the binding signal is -0.181 E-score. For CATCACAG, the binding signal was -0.0903 E-score. For CAATAATC the value was 0.0735 E-score; for ACCGGTGG, -0.196 E-score; for GCAGGGAA, -0.158 E-score. As to AATTCTAA, the binding signal stood at 0.252 E-score.

In the case of GCTGTGAC, the binding signal turned out to be -0.0172 E-score. For AGGCGCTA the value was -0.15 E-score. Next, GGAATTAA: 0.111 E-score; ACTTCGGA: -0.0792 E-score; ATATAGGA: 0.195 E-score. For CTTCGCCA the value was -0.129 E-score.

Regarding CATGTAGG, the binding signal worked out at 0.116 E-score. For CGTAAAAA the value was 0.0957 E-score; for ATAGTAAA, 0.397 E-score.

As to ATCCTAAG, the binding signal stood at -0.0403 E-score.

Take AGCTATAT: the binding signal is 0.337 E-score. In the case of AGTTAAGC, the binding signal amounted to -0.0477 E-score. For GTCCCGCA, the binding signal was found to be -0.196 E-score. For the sequence CCGAACTC, the binding signal was 0.0171 E-score.

For the sequence AACCACGT, the binding signal was -0.0233 E-score. On to AAGCCTGA, for which the binding signal is -0.131 E-score. On to GTTTTATA, for which the binding signal was 0.141 E-score. For ACTAGTAT the value was 0.422 E-score.

As for ATACAAAC, the binding signal was found to be 0.354 E-score.

As for TCTCGACA, the binding signal stood at -0.0144 E-score.

On to TAATAATA, for which the binding signal amounted to 0.395 E-score. Next, AACTACCA: 0.432 E-score.

In the case of TATGGGCA, the binding signal was -0.0796 E-score. For CTAGGAAG the value was -0.0907 E-score. For AGTGTTAG the value was 0.118 E-score; for ATATACTC, 0.288 E-score; for ATGTTATC, 0.206 E-score. Next, AGAACTAG: 0.298 E-score. With CGAAACCA, the binding signal worked out at -0.108 E-score.

In the case of AGGTATGC, the binding signal turned out to be 0.154 E-score. As to CTTATTAC, the binding signal amounted to 0.299 E-score. Take ACGGTACG: the binding signal came out at -0.0886 E-score. Next, GGCAGCTA: -0.0821 E-score; GTACCTAC: 0.353 E-score; ATATGTAC: 0.345 E-score. For ATATCTAG the value was 0.346 E-score. Next, GGTCGCAA: 0.0661 E-score; CTAATTTA: 0.286 E-score; CACTAGTA: 0.205 E-score.

Turning to AAATATGC, the binding signal was 0.223 E-score. Next, ATTCTATC: 0.348 E-score; GTACTTTA: 0.377 E-score; GGCTTCAA: -0.0517 E-score. For GAAACGGC the value was -0.103 E-score; for AATATAGG, 0.23 E-score; for CATTGACA, 0.0572 E-score. With ATTTTATA, the binding signal came out at 0.41 E-score.

As to GTCTACTA, the binding signal stood at 0.261 E-score.

CTCTAACC: the binding signal worked out at -0.055 E-score.

Take ATACTACA: the binding signal worked out at 0.408 E-score.

As for GCATATTA, the binding signal is 0.242 E-score. Take ACGTATAT: the binding signal worked out at 0.365 E-score. Next, GTAGAAAA: 0.387 E-score; AATATAGC: 0.32 E-score. For AAACATCT the value was 0.0882 E-score.

Consider CATTGGTA, for which the binding signal came out at 0.223 E-score. For ACTGTTCT the value was 0.0222 E-score. Next, CGCTGAGC: -0.0254 E-score; ACATAGAT: 0.346 E-score. Take AAGTCAAT: the binding signal was 0.226 E-score.

For the sequence ACCGGACC, the binding signal stood at -0.0925 E-score. Next, CCTCACAG: -0.0675 E-score. As for CGCATCGC, the binding signal was -0.115 E-score. Turning to GACAATGA, the binding signal was found to be -0.0569 E-score.

On to GAACTATC, for which the binding signal turned out to be 0.292 E-score. Consider AGTAGTAA, for which the binding signal was 0.384 E-score. In the case of GGATAGTA, the binding signal is 0.208 E-score. For AGAGTAAT the value was 0.197 E-score; for AGGTAGTG, 0.0916 E-score.
